Sampled rows, rich in hits. Any-hit rate of the full collection: about 3.4%.
PP1 inh = blocks human PP1-alpha phosphatase, a PP5 counter-screen. P62136. purified PP1alpha, OMFP fluorescence. inhibition, % at 6.7 µM. actives 0.9% (n = 320,000);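 active = inhibition above the mean inhibition of all tested compounds plus 3 SD, computed separately for each screening campaign, cut at about 15% in these data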
Target sequence (P62136 whole entry, looked up): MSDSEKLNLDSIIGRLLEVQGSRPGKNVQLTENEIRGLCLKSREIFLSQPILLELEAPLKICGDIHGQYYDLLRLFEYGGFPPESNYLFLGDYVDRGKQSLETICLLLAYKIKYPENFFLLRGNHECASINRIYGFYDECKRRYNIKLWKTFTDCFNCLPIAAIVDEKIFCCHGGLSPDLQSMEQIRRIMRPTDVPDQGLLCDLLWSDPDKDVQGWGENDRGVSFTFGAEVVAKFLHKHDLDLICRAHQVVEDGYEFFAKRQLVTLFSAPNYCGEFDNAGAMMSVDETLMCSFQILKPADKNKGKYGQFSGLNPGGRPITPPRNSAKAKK
PAFAH2 FP inh = PAFAH2 (human) inhibition; Q99487; recombinant PAFAH2, FP-rhodamine activity probe, fluorescence polarization; inhibition, % at 3.39 µM; actives 0.99% (n = 340,000); AID 492956;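 active = inhibition above the mean over all tested compounds plus 3 SD, cut at about 30% in these data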;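 also: inhibitors block probe labeling of enzyme so polarization drops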
PAFAH1B2 inh = inhibitors of human PAFAH1B2 | P68402 | recombinant PAFAH1B2, FP-rhodamine activity probe, fluorescence polarization | inhibition, % at 3.39 µM | actives 1.2% (n = 340,000) | AID 492953;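 active = inhibition above the mean of all tested compounds plus 3 SD, cut at about 24% in these data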
pPAFAH FP inh = pPAFAH (human) enzyme inhibition; Q13093; recombinant pPAFAH, FP-rhodamine probe fluorescence polarization; inhibition, % at 3.39 µM; actives 1.5% (n = 330,000);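 active = inhibition above the mean inhibition across the screen plus 3 SD, cut at about 25% in these data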;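 also: inhibitors block binding of the rhodamine activity-based probe so polarization drops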
PAFAH1B3 FP inh = blocks human PAF acetylhydrolase 1B catalytic subunit 3 | Q15102 | recombinant PAFAH1B3, FP-rhodamine probe, fluorescence polarization | inhibition, % at 3.39 µM | actives 0.28% (n = 340,000) | AID 492972;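 active = inhibition above the screen-wide average of all tested compounds plus 3 SD, cut at about 25% in these data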
PP5 inh = PP5 (human) phosphatase inhibition | P53041 | purified PP5c, OMFP substrate fluorescence | inhibition, % at 6.7 µM | actives 0.18% (n = 320,000);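 active = inhibition above the campaign's mean inhibition across all tested compounds plus 3 SD, cut at about 9.5% in these data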
A number is an active result; 0 = inactive; - = no result given; ! = a repeat was not active.

SMILES	PP1 inh	PAFAH2 FP inh	PAFAH1B2 inh	pPAFAH FP inh	PAFAH1B3 FP inh	PP5 inh
Cc1cc(C)c(-n2c(C)cc(/C=C3/NC(=O)NC3=O)c2C)c(C)c1	0	-	-	27.3	-	0
CCCCCCSc1nnc2[nH]c(=O)cc(N)n12	0	0	26	0	0	0
CC(=O)N(c1ccc2oc(=O)sc2c1)S(=O)(=O)c1ccccc1	0	0	0	0	0	0
CC1CCN(C(=O)CNS(=O)(=O)c2ccc(Br)s2)CC1	0	0	0	0	0	0
Cc1cccc(NS(=O)(=O)c2cccc(C(=O)NCCCN3CCCC3=O)c2)c1	0	0	0	28	0	0
O=C(OCc1c(F)cccc1Cl)c1cc([N+](=O)[O-])ccc1N1CCOCC1	0	0	0	0	0	0
O=C1CSC(c2ccccc2)N1CCc1ccccc1 (stereo not drawn)	0	0	0	0	0	0
Cc1nc(C)c(C(=O)OCC(=O)Nc2ccccc2)s1	0	95.0	0	26.2	0	0
Cc1cccn2c(=O)c3cc(C#N)c(=NC(=O)c4ccccc4)n(Cc4ccco4)c3nc12	0	0	0	0	0	0
O=C(Nc1cccc(Cl)c1)N1CCc2ccccc2C1	0	0	0	0	0	0
CCOc1ccc(Nc2nc(Cc3nnc(SCC(=O)O)o3)cs2)cc1	0	0	0	28	0	0
C=CCCC(=O)Nc1nc(C)c(-c2csc(Nc3cc(OC)ccc3OC)n2)s1	0	0	0	34	0	0
COC(=O)c1[nH]c2cc(C)ccc2c1NC(=O)CN1CCN(c2ccccc2OC)CC1	0	0	0	0	0	0
O=C(COc1ccccc1)NNC(=S)NC(=O)c1ccccc1	0	0	0	0	0	0
COc1cc(S(=O)(=O)Nc2ccc(C)cc2)ccc1NC(=O)c1ccncc1	0	0	0	34	0	0
O=C(N/N=C/c1ccccn1)c1ccc(Br)cc1	0	0	0	0	0	0
CCN(CC)c1ccc(C(=O)OCC(=O)NCC2CCCO2)cc1 (stereo not drawn)	0	72.6	0	31.8	0	0
O=C(c1cc2sccc2n1Cc1ccccc1)N1CCN(c2nc3ccccc3s2)CC1	15	0	0	0	0	0
COc1ccc(OC)c(CCNC(=O)c2ccc3c(=O)[nH]c4c(C(=O)NC(C)C)sc(=S)n4c3c2)c1	0	60	24	0	0	0
COc1ccc(-c2cc(C(=O)NCC(c3ccccc3)N(C)C)c3ccccc3n2)cc1OC (stereo not drawn)	0	0	0	0	0	0
COc1ccccc1C(=O)NCC(=O)OCC(=O)c1ccc(Cl)s1	0	0	0	0	0	0
O=C(NC(Nc1nc2ccc([N+](=O)[O-])cc2s1)(C(F)(F)F)C(F)(F)F)c1ccccc1Cl	0	0	0	33	0	0
O=C(CN1CCN(S(=O)(=O)c2ccc(Cl)cc2)CC1)Nc1ccc(F)cc1F	0	0	28.2	0	0	0
COc1ccc(/C=C2\SC(=O)N(CCCC(=O)Nc3cc(Cl)ccc3C(=O)O)C2=O)cc1	-	0	38	0	0	-
Cc1ccc(C2C(C#N)=C(N)SC(N)=C2C#N)o1	0	-	-	29	-	0
SMILES	PP1 inh	PAFAH2 FP inh	PAFAH1B2 inh	pPAFAH FP inh	PAFAH1B3 FP inh	PP5 inh
COc1ccc(C2C/C(=N\O)C(C)(C)O2)cc1 (stereo not drawn)	17	0	0	0	0	0
CCCCNC(=O)c1ccc(CS(=O)(=O)Cc2ccccc2F)o1	0	0	0	25	0	0
CCOC(=O)/C(=C\c1c[nH]c2ccccc12)NC(C)=O	0	0	0	0	0	0
CC(NC(=O)c1cc2cc(Br)ccc2oc1=N)c1ccccc1 (stereo not drawn)	0	0	37.0	0	0	0
COc1ccc(OC)c(CCNC(=O)c2ccc3c(c2)N(Cc2ccc(F)cc2)CCS3)c1	0	0	0	0	0	0
COc1ccc(/C=N/N2C(=O)CSC2=S)cc1	0	0	0	0	0	0
CC(=O)NN1C(=O)/C(=C/c2ccc(C(C)C)cc2)SC1=S	0	0	41.8	0	0	0
COc1ccc(NS(=O)(=O)c2ccc(NC(=O)c3ccc(CN4CCOCC4)cc3)cc2)cc1	0	0	0	0	0	0

High-throughput results as filed in PubChem.
